# Entries with a potency or affinity are not part of this list. The source made the active and inactive calls.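 How the source made its calls: active means fitted half-maximal concentration for ATP signal loss at most twice the top valid dose; inconclusive means flat curve between -70 and -30%, or an invalid fit; inactive means flat within ±30%, wrong direction, or potency past limit.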
# Assay: HepG2 cell cytotoxicity, dose response, cytotoxicity control, cherry-picks, set 5 (AID 1053118)
# Conditions: HepG2 viability, ATP luminescence, 72 h; series mostly up to 26 µM
row,SMILES,outcome
1,O=C(OCC(O)C(O)COC(=O)c1ccccc1)c1ccccc1 (stereo not given),inactive
2,CC(C)Cc1nnc(NC(=O)CSc2nc(N)cc(=O)[nH]2)s1,inactive
3,CC(C)C(=O)Nc1ccc2c(c1)C(=O)N(C)[C@@H]1CC[C@H](CC(=O)O)O[C@@H]1CO2,inactive
4,C[C@@H]1CN([C@@H](C)CO)C(=O)c2cc(NC(=O)C3CCCCC3)ccc2O[C@@H]1CN(C)Cc1ccc(-c2ccccc2)cc1,inactive
5,Cc1cccc(NC(=O)c2ccc(C3SCC(=O)N3CCc3ccccc3)cc2)c1 (stereo not given),inactive
6,C[C@H](CO)N1C[C@H](C)[C@H](CN(C)Cc2ccc(-c3ccccc3)cc2)Oc2ccc(NC(=O)C3CCCCC3)cc2C1=O,inactive
7,CC(C)(C)[S@@](=O)N1Cc2cc(C(=O)NCc3ccccc3F)nc(-c3cccc(-c4ccncc4)c3)c2[C@H]1CCO,inactive
8,CO[C@@H]1CN(C)C(=O)c2cc(NC(=O)Nc3ccc(Cl)c(Cl)c3)ccc2OC[C@H](C)NC[C@H]1C,inactive
9,COc1ccccc1N(CC(=O)N(CC(C)C)CC(C)C)S(=O)(=O)c1cccs1,inactive
10,N#C[C@@H]1[C@@H](c2ccccc2C2=CCCCC2)[C@@H](CO)N1S(=O)(=O)c1ccccc1,inactive
11,Cc1ccc(C(O)c2ncc(-c3cccc4ccccc34)[nH]2)cc1F (stereo not given),inactive
12,COc1ccccc1CC(=O)OC(C)C(=O)Nc1ccc(S(=O)(=O)N2CCCCC2)cc1 (stereo not given),inactive
13,Cc1ccc(S(=O)(=O)N2CC[C@@H]3[C@@H](CO)Nc4ccc(-c5cccc(C(=O)N(C)C)c5)cc4[C@@H]32)cc1,inactive
14,CCOC(=O)c1nnn(-c2ccc(OC)cc2)c1N,inactive
15,C[C@H](O)C#Cc1ccc2c(c1)O[C@H](CN(C)C)[C@@H](C)CN([C@H](C)CO)S2(=O)=O,inactive
16,Cc1ccc(-c2nc3ncccc3o2)cc1NC(=O)c1ccco1,inactive
17,N#Cc1ccc(-c2ccc3c(c2)[C@@H]2[C@@H](CCN2S(=O)(=O)c2cccc(F)c2)[C@@H](CO)N3)cc1,inactive
18,OC(CNC1CCCc2ccccc21)COc1c(Cl)cccc1Cl (stereo not given),inactive

row,SMILES,outcome
1,C[C@@H]1CN([C@H](C)CO)C(=O)c2cc(-c3ccccc3)cnc2O[C@@H]1CN(C)Cc1ccccc1,inactive
2,C[C@H]1CN([C@@H](C)CO)C(=O)c2cc(-c3ccccc3)cnc2O[C@H]1CN(C)Cc1ccccc1,inactive
3,C[C@H]1CN([C@@H](C)CO)C(=O)c2cc(NC(=O)C3CCCCC3)ccc2O[C@@H]1CN(C)Cc1ccc(-c2ccccc2)cc1,inactive
4,COCC(=O)Nc1ccc2c(c1)C(=O)N(C)[C@H]1CC[C@H](CC(=O)NCc3ccccc3Cl)O[C@H]1CO2,inactive
5,C[C@H](CO)N1C[C@H](C)[C@@H](CN(C)Cc2ccc(-c3ccccc3)cc2)Oc2ccc(NC(=O)CCCN(C)C)cc2C1=O,inactive
6,COC(=O)c1c(NC(=O)CN2CCN(c3ccccc3Cl)CC2)sc(C)c1C,inactive
7,C=CCC[C@H](Cc1ccc(F)cc1)C(=O)OC[C@H](Cc1c[nH]c2ccccc12)NC(=O)[C@@H](CC=C)CC(=O)N[C@@H](CO)Cc1ccccc1,inactive
8,COc1ncccc1C(=O)NC1CCCc2c1cnn2-c1ccc(C)c(C)c1 (stereo not given),inactive
9,C[C@@H]1CN([C@@H](C)CO)C(=O)c2cc(-c3ccccc3)cnc2O[C@H]1CN(C)C(=O)c1cccc(F)c1,inactive
10,Nc1c(C(=O)NCc2ccco2)nnn1Cc1ccccc1,inactive
11,COc1cccc(-c2ccc3c(c2)[C@@H]2[C@@H](CCN2S(=O)(=O)c2cccc(OC)c2)[C@H](CO)N3)c1,inactive
12,CCc1ccc(NC(=O)CSc2nnc(-c3ccco3)o2)cc1,inactive
13,CN(C)C(=O)c1ccc(-c2ccc3c(c2)[C@H]2[C@H](CCN2C(=O)c2ccc(F)cc2)[C@H](CO)N3C)cc1,inactive
14,C[C@H](O)C#Cc1ccc2c(c1)O[C@H](CN(C)C)[C@H](C)CN([C@H](C)CO)S2(=O)=O,inactive
15,O=C(Nc1ccccc1F)N1C[C@@H]2[C@H](c3ccccc31)[C@H](CO)N2C(=O)C1CCOCC1,inactive
16,O=C(CSc1nc2ncc(Cl)cc2[nH]1)c1c[nH]c2ccccc12,inactive
17,C[C@@H]1CN([C@H](C)CO)C(=O)c2cc(-c3ccccc3)cnc2O[C@H]1CN(C)Cc1ccccc1,inactive

# — PubChem BioAssay AID1053118 (Broad Institute, 2014)
